Test results from PubChem BioAssay (EPA / NIEHS).
The source made the active and inactive calls. The calls were made as follows: active = hit-call score of the fitted dose curve at least 0.9, where 1 is the maximum; inactive = score below 0.9.

Key:
[1] = read-out: Vascular cell adhesion molecule 1 (VCAM1), VCAM1 (gene 7412); assay: BSK_CASM3C_VCAM1: BioMAP Diversity Plus: CASM3C Assay for Vascular cell adhesion molecule 1 (VCAM1) Biomarker Activity (AID 2283055); details: primary human coronary artery smooth muscle cells; actives raise or lower the signal;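 also: VCAM-1 protein level quantified by ELISA on the cells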
[2] = read-out: Collagen III, COL3A1 (gene 1281); assay: BSK_hDFCGF_CollagenIII: BioMAP Diversity Plus: hDFCGF Assay for Collagen III Biomarker Activity (AID 2283056); details: primary human foreskin fibroblasts; actives raise or lower the signal
Outline: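 ELISA read-out of collagen III from human skin fibroblast cultures sampled 24 h post-dosing. Values were derived by bidirectional fitting relative to the DMSO vehicle control.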

[3] = read-out: Epidermal growth factor receptor (EGFR), EGFR (gene 1956); assay: BSK_hDFCGF_EGFR: BioMAP Diversity Plus: hDFCGF Assay for Epidermal growth factor receptor (EGFR) Biomarker Activity (AID 2283057); details: primary human foreskin fibroblasts; actives raise or lower the signal
Outline: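 EGFR levels by ELISA in human dermal fibroblast cultures, 24 h post-treatment, fitted bidirectionally versus DMSO. Parallel wells stained with sulforhodamine B to detect overt cytotoxicity.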

[4] = read-out: Interleukin-8 (IL8), CXCL8 (gene 3576); assay: BSK_hDFCGF_IL8: BioMAP Diversity Plus: hDFCGF Assay for Interleukin-8 (IL8) Biomarker Activity (AID 2283058); details: primary human foreskin fibroblasts; actives raise or lower the signal
Outline: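 Cells used are human skin primary fibroblasts. Chemical is added, cultures run 24 h, then IL-8 is quantified by ELISA, and gain or loss versus DMSO control is fitted in both directions.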

[5] = BSK_hDFCGF_Proliferation: Cell Proliferation Assessment in the BioMAP Diversity Plus: hDFCGF Assay (AID 2283059); details: primary human foreskin fibroblasts;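 also: curves fitted for both rise and fall of signal versus DMSO baseline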
Outline: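 Sub-confluent human foreskin fibroblast cultures receive test chemical […]. Relative cell number is quantified by sulforhodamine B staining (0.1%, after 10% TCA fixation) at 560 nm, with bidirectional fitting referenced to DMSO.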

[6] = read-out: Macrophage colony-stimulating factor (MCSF), CSF1 (gene 1435); assay: BSK_hDFCGF_MCSF: BioMAP Diversity Plus: hDFCGF Assay for Macrophage colony-stimulating factor (MCSF) Biomarker Activity (AID 2283060); details: primary human foreskin fibroblasts; actives raise or lower the signal
Outline: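 Primary human foreskin fibroblasts dosed with chemical; 24 h later, M-CSF quantified by ELISA; curves fitted in both directions vs DMSO negative control.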

[7] = BSK_hDFCGF_SRB: Viability Assessment in the BioMAP Diversity Plus: hDFCGF Assay (AID 2283061); details: primary human foreskin fibroblasts;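 also: cells exposed to compound for 24 h before the read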
Outline: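 Readout is SRB absorbance at 560 nm, reflecting total protein in parallel cultures of human foreskin fibroblasts harvested 24 h after chemical dosing. Activity was fitted bidirectionally relative to DMSO.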

[8] = read-out: TIMP metallopeptidase inhibitor 1 (TIMP1), TIMP1 (gene 7076); assay: BSK_hDFCGF_TIMP1: BioMAP Diversity Plus: hDFCGF Assay for TIMP metallopeptidase inhibitor 1 (TIMP1) Biomarker Activity (AID 2283062); details: primary human foreskin fibroblasts; actives raise or lower the signal
Outline: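 Human skin fibroblasts (primary), hDFCGF system; compound exposure 24 h; TIMP-1 by ELISA; bidirectional fit vs DMSO negative control; overt cytotoxicity by SRB in parallel wells.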

[9] = read-out: Monokine induced gamma interferon (MIG), CXCL9 (gene 4283); assay: BSK_hDFCGF_MIG: BioMAP Diversity Plus: hDFCGF Assay for Monokine induced gamma interferon (MIG) Biomarker Activity (AID 2283063); details: primary human foreskin fibroblasts; actives raise or lower the signal
Outline: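 Chemicals were added to primary human foreskin fibroblast cultures, which were sampled 24 h later. MIG levels were then quantified by ELISA and responses fitted in both directions relative to DMSO.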

[10] = read-out: Matrix Metallopeptidase 1 (MMP1), MMP1 (gene 4312); assay: BSK_hDFCGF_MMP1: BioMAP Diversity Plus: hDFCGF Assay for Matrix Metallopeptidase 1 (MMP1) Biomarker Activity (AID 2283064); details: primary human foreskin fibroblasts; actives raise or lower the signal
Outline: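 MMP1 levels quantified by ELISA 24 h after dosing human dermal fibroblast cultures, with parallel SRB total-protein staining for overt cytotoxicity. Data fitted in both directions against DMSO baseline.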

[11] = read-out: Vascular cell adhesion molecule 1 (VCAM1), VCAM1 (gene 7412); assay: BSK_hDFCGF_VCAM1: BioMAP Diversity Plus: hDFCGF Assay for Vascular cell adhesion molecule 1 (VCAM1) Biomarker Activity (AID 2283065); details: primary human foreskin fibroblasts; actives raise or lower the signal;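 as to AC50: VCAM-1 protein level quantified by ELISA after 24 h chemical exposure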
Outline: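 Human foreskin fibroblast primary cells, chemical exposure 24 h; VCAM-1 by ELISA; bidirectional fit, DMSO = negative control/baseline.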

[12] = read-out: Plasminogen activator inhibitor-1 (PAI1), SERPINE1 (gene 5054); assay: BSK_hDFCGF_PAI1: BioMAP Diversity Plus: hDFCGF Assay for Plasminogen activator inhibitor-1 (PAI1) Biomarker Activity (AID 2283066); details: primary human foreskin fibroblasts; actives raise or lower the signal
Outline: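 PAI-1 levels in human dermal foreskin fibroblasts were quantified by ELISA 24 h after dosing, with gain or loss analysed against DMSO. Overt cytotoxicity was checked by sulforhodamine B total-protein staining in parallel cultures.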

[13] = read-out: Intercellular Adhesion Molecule 1 (ICAM1), ICAM1 (gene 3383); assay: BSK_KF3CT_ICAM1: BioMAP Diversity Plus: KF3CT Assay for Intercellular Adhesion Molecule 1 (ICAM1) Biomarker Activity (AID 2283067); details: primary human keratinocytes with fibroblasts; actives raise or lower the signal
Outline: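 ICAM-1 levels are measured by ELISA 24 h after dosing a primary human co-culture of keratinocytes and foreskin fibroblasts. Activity in either direction is fitted relative to DMSO vehicle.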

[14] = read-out: Interferon-gamma inducible Protein 10 (IP10), CXCL10 (gene 3627); assay: BSK_KF3CT_IP10: BioMAP Diversity Plus: KF3CT Assay for Interferon-gamma inducible Protein 10 (IP10) Biomarker Activity (AID 2283068); details: primary human keratinocytes with fibroblasts; actives raise or lower the signal
Outline: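 ELISA read-out of IP-10 after 24 h chemical dosing of human skin primary co-culture (keratinocytes, foreskin fibroblasts). Gain or loss of signal relative to DMSO, bidirectional curve fit.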

[15] = BSK_KF3CT_SRB: Viability Assessment in the BioMAP Diversity Plus: KF3CT Assay (AID 2283069); details: primary human keratinocytes with fibroblasts;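 also: read 24 h after compound addition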
Outline: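 Cytotoxicity was gauged by SRB staining (0.1% SRB, 10% TCA fixation, 560 nm) of parallel cultures at 24 h. The cells were primary human skin keratinocytes co-cultured with fibroblasts, and activity was fitted in both directions against DMSO.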

[16] = read-out: Interleukin-1 alpha (IL1a), IL1A (gene 3552); assay: BSK_KF3CT_IL1a: BioMAP Diversity Plus: KF3CT Assay for Interleukin-1 alpha (IL1a) Biomarker Activity (AID 2283070); details: primary human keratinocytes with fibroblasts; actives raise or lower the signal
Outline: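 IL-1a was detected by ELISA 24 h after chemical treatment of a co-culture of human skin keratinocytes and foreskin fibroblasts. Gain or loss of signal was fitted against the DMSO baseline.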

[17] = read-out: TIMP metallopeptidase inhibitor 2 (TIMP2), TIMP2 (gene 7077); assay: BSK_KF3CT_TIMP2: BioMAP Diversity Plus: KF3CT Assay for TIMP metallopeptidase inhibitor 2 (TIMP2) Biomarker Activity (AID 2283071); details: primary human keratinocytes with fibroblasts; actives raise or lower the signal
Outline: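 TIMP-2 measured by ELISA at 24 h in human keratinocyte/fibroblast primary co-cultures exposed to chemicals. Both increases and decreases were fitted against DMSO. Parallel cultures were stained with SRB for total protein as an overt-cytotoxicity check.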

[18] = read-out: C-C motif chemokine 2 (Homo sapiens) (UniProt P13500); assay: BSK_KF3CT_MCP1: BioMAP Diversity Plus: KF3CT Assay for Monocyte Chemoattractant Protein 1 (MCP1/CCL2) Biomarker Activity (AID 2283073); details: primary human keratinocytes with fibroblasts; actives raise or lower the signal
Outline: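 ELISA readout of MCP-1 after 24 h chemical dosing of a human skin primary co-culture of keratinocytes and foreskin fibroblasts. Activity was fitted in both directions against DMSO.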

[19] = read-out: Matrix Metallopeptidase 9 (MMP9), MMP9 (gene 4318); assay: BSK_KF3CT_MMP9: BioMAP Diversity Plus: KF3CT Assay for Matrix Metallopeptidase 9 (MMP9) Biomarker Activity (AID 2283074); details: primary human keratinocytes with fibroblasts; actives raise or lower the signal
Outline: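 MMP-9 quantified by ELISA after 24 h chemical treatment of primary human skin keratinocyte/fibroblast co-cultures; gain or loss fitted against DMSO, with parallel SRB staining (0.1% SRB, 560 nm) for overt cytotoxicity.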

Measured: AC50

OCCN(CCO)CCO
not listed: [19]
inactive: all other assays above

CCOP(=O)(OCC)OC(=CCl)c1ccc(Cl)cc1Cl
active: [1] 33.8 µM | [2] 25.6 µM | [5] 37.4 µM | [6] 31 µM | [7] 30.8 µM | [8] 30.1 µM | [10] 31.5 µM | [11] 36.8 µM | [12] 24.7 µM | [14] 32.8 µM | [15] 35.2 µM | [17] 25.7 µM | [18] 20 µM
inactive: [3] | [4] | [13]

CC(C)=CC1C(C(=O)OCc2cccc(Oc3ccccc3)c2)C1(C)C (centres undefined)
active: [2] 7.5 µM | [5] 20 µM | [6] 7.43 µM | [7] 12.4 µM | [8] 12.5 µM | [11] 12.4 µM | [12] 12.5 µM | [17] 2.81 µM
not listed: [9] | [19]
inactive: all other assays above

N#CCCC(Br)(C#N)CBr (centres undefined)
active: [1] 11.9 µM | [2] 17 µM | [4] 12.7 µM | [5] 0.4 µM | [6] 5.08 µM | [7] 7.68 µM | [8] 4.28 µM | [10] 11.8 µM | [11] 3.74 µM | [12] 9.61 µM | [13] 26.8 µM | [14] 33.1 µM | [15] 20 µM | [16] 14.4 µM | [17] 20 µM | [18] 20 µM
inactive: [3]

CCN(CC)C(=O)C(Cl)=C(C)OP(=O)(OC)OC
not listed: [19]
inactive: all other assays above

CCOP(=O)(OCC)SCCSCC
not listed: [9]
inactive: all other assays above
